The list is not random: actives were taken first. Their share in the collection is about 1%.
HUVEC tox TNFa = cytotoxicity in TNFa-stimulated HUVEC, primary screen, cytotoxicity control for VCAM1 expression modulator project, imaging, Hoechst nuclei count | HUVEC TNFalpha-stimulated, Hoechst cell count | cell count reduction, % at 2 µM | 0.17% of 93,000 active | AID 848, 2007;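 active means cell count reduction exceeding the screen mean by over 5 SD, scaled to untreated wells per plate, cut at about 78% in these data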;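 further: cells counted after 24 h of TNF alpha exposure following the 1 h pretreatment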
cytoskel mod = modifiers of F-actin cytoskeleton organization, primary screen, imaging, HUVEC, phalloidin staining, high-content imaging. 0.18% of 91,000 active. HUVEC TNFa F-actin phalloidin imaging. inhibition, % at 2 µM. AID 836, 2007;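 active means inhibition above the batch mean plus 3 SD and confirmed as a hit by visual image inspection, cut at about 30% in these data, passing the limit was not always enough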
VCAM1 TNFa inh = inhibitors of TNFa-induced VCAM1 expression, primary screen, imaging, HUVEC, TNFa stimulus, immunofluorescence; 0.48% of 95,000 active; inhibition, % at 2 µM; HUVEC TNFa-induced VCAM-1 immunofluorescence, high-content imaging; AID 802, 2007;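 active means inhibition above the batch mean plus 3 SD, with images confirmed as a hit by eye, cut at about 37% in these data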;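 further: 0% = TNF-stimulated DMSO wells and 100% = unstimulated control wells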
E-sel TNF inh = E-selectin induction blockers in HUVEC – imaging, immunofluorescence, high content, primary screen | HUVEC TNFa-induced E-selectin immunofluorescence | inhibition, % at 2 µM | 0.71% of 120,000 active | AID 1246, 2008;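 active means inhibition above the batch mean plus 3 SD, and confirmed as a hit on visual image review, cut at about 43% in these data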;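 further: 0% = TNF-stimulated DMSO wells and 100% = unstimulated control wells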
An asterisk follows results filed as active; ? = inconclusive; · = not tested or not shown.

SMILES	HUVEC tox TNFa	cytoskel mod	VCAM1 TNFa inh	E-sel TNF inh
NC(=O)CC(NC(=O)OCc1ccccc1)C(=O)O (stereo unspecified)	-21.7	5.0	3.1	-5.6
O=C(CN1CCCCCC1=O)OCc1ncc(-c2ccccc2)o1	70.3	-33.8	89.7*	·
CC(=O)N[C@@H](Cc1c[nH]c2ccccc12)C(=O)OCC(=O)Nc1ccc(Cl)c(S(=O)(=O)N(C)C)c1	·	·	·	62.2*
COCCCNC(=O)COc1ccc(S(=O)(=O)NCc2ccccc2)cc1Cl	·	·	·	91.6*
CCOC(=O)N1CCN(C(=O)/C=C/c2c(C)nn(-c3ccc(F)cc3)c2Cl)CC1	·	·	·	4.2
O=C(Nc1nnc(C2CC2)s1)c1cc(-c2ccccc2)nn1-c1ccccc1	·	·	·	97.3*
Cn1c(NCCN2CCCCC2)cc(=O)n(C)c1=O	·	·	·	80.6*
Cc1cc(C)nc(NS(=O)(=O)c2ccc(NC(=O)c3cccs3)cc2)n1	13.8	-8.8	-4.0	2.0
COc1ccc2nc(SCc3nc(N)nc(Nc4ccccc4)n3)[nH]c2c1	-19.0	-4.4	11.8	94.9*
COc1cccc(-c2nc(CS(=O)(=O)CC(=O)Nc3cccc(C)c3C)c(C)o2)c1	·	·	·	-34.5
O=C(NC(C(=O)c1ccccc1)n1ccc(=O)[nH]c1=O)c1ccccc1 (stereo unspecified)	-3.0	-21.1	26.9	-21.5
COC(=O)c1cc(NS(=O)(=O)c2ccc(N3CCC(C)CC3)c([N+](=O)[O-])c2)cc(C(=O)OC)c1	·	·	·	-21.0
CCCCOc1ccc(C(=O)C(CN2CCOCC2)c2ccccc2)cc1 (stereo unspecified)	-20.0	13.7	41.1	21.6
N#Cc1c(SCc2nc3ccccc3[nH]2)nc2c(c1C(F)(F)F)CCC2	2.1	-5.5	23.0	6.2
CSC1=NCCN1C(=O)Cc1ccc(Cl)cc1	9.5	-7.7	43.5*	-5.9
COc1cc(C(=O)Nc2nnc(CC(=O)N3CCOCC3)s2)cc(OC)c1OC	-14.0	10.8	4.8	·
CCCC(=O)C1=C(O)C(C(=O)OC)C(C)(C)CC1=Nc1ccc(OC)cc1 (stereo unspecified)	·	·	·	-15.2
O=Cc1s/c(=N\S(=O)(=O)c2ccccc2)n(CCCCl)c1Cl	·	·	·	72.3*
O=S(=O)(NCCc1cn2ccccc2n1)c1ccc(F)c(C(F)(F)F)c1	-13.0	-8.9	16.6	·
O=C(NN=C1CCN(Cc2ccccc2)CC1)c1ccccc1	·	·	·	68.4*
CCC(=O)Nc1nnc(-c2ccccn2)o1	·	·	·	68.0*
O=S(=O)(Nc1ccc2c3c(cccc13)CC2)c1ccc(F)cc1	9.6	-19.8	-3.1	-43.1
O=C(NCc1ccco1)C(=O)NCc1ccccc1Cl	·	·	·	-13.0
O=C(Nc1ccncc1)Nc1ccc(F)cc1F	-22.5	-5.4	-10.5	-9.9
COc1ccc(CC(=O)NC(C)c2nnc(SCCOc3ccc(OC)cc3)n2C)cc1 (stereo unspecified)	83.4*	7.4	8.2	9.6
SMILES	HUVEC tox TNFa	cytoskel mod	VCAM1 TNFa inh	E-sel TNF inh
CCN(CC)S(=O)(=O)c1ccc(C(=O)NC(C)(C)C)cc1	·	·	·	-1.2
COc1ccc(C(=O)CN2C(=O)NC3(CCCc4ccccc43)C2=O)cc1OC (stereo unspecified)	13.2	9.5	23.8	99.9*
COc1ccc(/C=N/NC(=O)C(C)n2cnc3ccccc3c2=O)cc1OC (stereo unspecified)	·	·	·	96.0*
Cc1cccc(NC(=S)Nc2ccccn2)c1C	·	·	·	62.1*
N#CC1=C2SCC(O)(c3ccccc3)N2C(=O)CC1c1cccs1 (stereo unspecified)	16.8	35.0*	16.6	·
Cc1ccc(S(=O)(=O)NNC(=O)c2sccc2-n2cccc2)cc1	-6.3	-19.1	9.3	61.9*
Cn1cc(Cl)c(C(=O)NNC(=S)NCc2ccco2)n1	·	·	·	73.3*
Cc1cc(NC(=O)CSCc2nc(-c3cccc(F)c3)oc2C)no1	-0.4	-5.8	-9.0	·
O=[N+]([O-])c1ccc(O)c(/C=N/Nc2nn[nH]n2)c1	·	·	·	-25.6
COc1ccc(NC(=O)N(Cc2ccc3c(c2)OCO3)C2CC(=O)N(c3ccc(OC)cc3)C2=O)cc1 (stereo unspecified)	-16.3	31.8*	-18.2	-0.1
CCCSc1nc(C)c(-c2csc(C(C#N)=C3CCCC3)n2)cc1C#N	0.0	-4.4	-14.7	61.9*
CN(C(=S)NC(=O)CCCOc1ccc(Cl)cc1Cl)c1ccccc1	-26.0	14.5	8.8	21.2
CC(C)(C)OC(=O)N[C@@H](Cc1ccccc1)c1nnc(S(=O)(=O)Cc2ccccc2)o1	-14.2	27.8	7.5	17.6
COc1ccc(CNc2nc(NCc3ccc(OC)c(OC)c3)n(C(=O)c3cccs3)n2)cc1OC	-3.6	11.2	-2.8	·
O=C(CCl)N1N=C(c2ccco2)CC1c1cccs1 (stereo unspecified)	·	·	·	69.7*
CCOC(=O)c1ccc(NS(=O)C23CC4CC(CC(C4)C2)C3)cc1 (stereo unspecified)	39.6	-13.9	54.3*	17.3
CC(C(=O)Nc1ccc2c(c1)OCO2)N(c1ccc(Cl)cc1)S(C)(=O)=O (stereo unspecified)	-21.5	-4.7	-15.6	-13.9
CSc1nsc(SCC(=O)N2CCCCC2)n1	·	·	·	14.8
COC(=O)c1sccc1NC(=O)c1ccc(Br)s1	0.4	-4.7	52.6*	-2.4
Cc1nn(S(=O)(=O)c2cccs2)c(C)c1Sc1ccc([N+](=O)[O-])cc1	-50.2	1.3	6.4	-76.4
CC[C@H](C)[C@@H]1NC(=O)c2cc([N+](=O)[O-])cc(I)c2NCC[C@@H](C(N)=O)NC(=O)[C@H](CCCN=C(N)N)NC1=O	·	·	·	83.5*
CCn1c(SCC(=O)N2CCOCC2)nc2c(c1=O)SC(C)C2 (stereo unspecified)	27.7	-22.6	-13.5	6.0
CCCCn1cnc2c1c(=O)[nH]c(=O)n2CCCC	-51.5	34.8*	0.3	-5.1
N#Cc1ccc(-c2cccnc2)nc1SCc1ccc(Cl)c(Cl)c1	·	·	·	67.1*
O=S(=O)(c1cccc(-n2cnnn2)c1)N1CCOCC1	100.0*	?	?	·
SMILES	HUVEC tox TNFa	cytoskel mod	VCAM1 TNFa inh	E-sel TNF inh
COc1ccc(/C=C/C(=O)c2cc(F)ccc2OC(=O)c2ccc(OC)c(OC)c2)cc1OC	·	·	·	24.3
O=C1N=C(N2CCOCC2)S/C1=C/c1cccs1	-3.1	2.5	12.2	39.2
CCN(C(=O)CCS(=O)(=O)c1ccc(Br)cc1)c1ccc2c(c1)OCO2	·	·	·	95.7*
COc1ccc(Cl)cc1NC(=S)NCc1ccco1	9.6	7.3	18.5	100.0*
CCC(=O)Nc1ccc(C(=O)NCCCn2ccnc2)cc1	·	·	·	21.5
CC(=O)NC(Cc1c[nH]c2ccccc12)C(=O)OCC(=O)Nc1ccc2c(c1)OCO2 (stereo unspecified)	-22.4	7.7	11.6	·
CCC1=NN=C(c2ccc(F)cc2)C(c2c[nH]c3ccccc23)N1O (stereo unspecified)	-24.8	1.5	21.7	5.3
Nc1ccc(Nc2ccncc2[N+](=O)[O-])cc1	-10.6	7.8	9.0	-26.7
Cc1ccc(-c2noc(CSc3nc(N)cc(N)n3)n2)cc1	72.2	34.9*	30.3	·
CC1(C(=O)NC2CCCCCCC2)CCC(=O)N1Cc1cccs1 (stereo unspecified)	-19.4	9.1	-12.2	-7.1
CCN1CCN(C(c2ccc(F)cc2)c2nnnn2Cc2cccs2)CC1 (stereo unspecified)	·	·	·	10.2
COc1ccccc1N1CCN(c2cc(N3CCCC3)nc(C)n2)CC1	28.7	-27.6	12.1	100.0*
N#Cc1cnc(SCC(=O)NNC(=O)COc2cccc3ccccc23)nc1N	·	·	·	-22.0

Source: PubChem (Columbia University Molecular Screening Center)
